High-throughput results deposited in PubChem BioAssay by ICCB-Longwood Screening Facility, Harvard Medical School.
Most compounds without a hit are left out; they make up all but 1.4% or so of the library.
Mtb MenB inh – M. tuberculosis MenB inhibitors, primary screen, biochemical, absorbance | 1,4-dihydroxy-2-naphthoyl-CoA synthase (Mycobacterium tuberculosis (strain ATCC 25618 / … | MenB enzyme assay, absorbance read-out | inhibition, % (concentration not given with the values) | hit rate 0.43% among 100,000 | AID 540299, 2011; in the data active means inhibition above about 21%, passing the limit was not always enough
Mtb MbtI inh – MbtI salicylate synthase inhibitors, primary screen, biochemical, fluorescence intensity; P9WFX0; purified MbtI enzyme, fluorescence intensity read-out; inhibition, % (test concentration not listed); hit rate 0.89% among 100,000; AID 493033, 2011; in the data active means inhibition mostly above about 56%, no sharp cut-off; inactive means mostly below about 77%
AID504770 – growth inhibition of E. coli YBA685, primary screen, V. cholerae RctB inhibitors; AID 504770, 2011; hit rate 0.27% among 130,000; E. coli YBA685 rctB-dependent plasmid, OD600 growth, 3 h; active compounds read low; z-score (concentration not given with the values); in the data active means z-score below about -2, passing the limit was not always enough
PV pol inh – poliovirus RdRp elongation inhibitors, primary screen, biochemical, fluorescence polarization, total intensity; poliovirus polymerase elongation; active compounds read low; % elongation, % (compound at 16.7 µg/mL); hit rate 0.66% among 150,000; Genome polyprotein (Poliovirus type 1 (strain Mahoney)), P03300; in the data active means % elongation below about 90%
Target sequence (P03300 1749-2209 limits assumed): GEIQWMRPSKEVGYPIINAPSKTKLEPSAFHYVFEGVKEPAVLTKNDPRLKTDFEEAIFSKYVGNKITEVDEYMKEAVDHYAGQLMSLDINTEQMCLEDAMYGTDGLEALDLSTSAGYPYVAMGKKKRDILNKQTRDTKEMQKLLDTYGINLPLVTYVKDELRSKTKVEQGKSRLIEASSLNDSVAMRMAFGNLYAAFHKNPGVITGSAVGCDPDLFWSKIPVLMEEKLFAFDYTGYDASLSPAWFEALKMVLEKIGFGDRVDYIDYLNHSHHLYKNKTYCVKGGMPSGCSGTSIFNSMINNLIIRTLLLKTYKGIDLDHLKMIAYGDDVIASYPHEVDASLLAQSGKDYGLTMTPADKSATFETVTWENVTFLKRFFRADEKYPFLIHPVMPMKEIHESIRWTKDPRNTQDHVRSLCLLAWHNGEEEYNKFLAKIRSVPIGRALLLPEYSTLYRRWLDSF
Active calls of the source: *.

What do the screens show for `COCC(C)n1c(SCC(N)=O)nc2ccccc2c1=O` (stereo unspecified)?
Mtb MenB inh: -4; Mtb MbtI inh: 13; AID504770: -1.2; PV pol inh: 87

What do the screens show for `O=C(O)CCN1C(=O)/C(=C/c2ccccn2)SC1=S`?
Mtb MenB inh: -155; Mtb MbtI inh: 74*; AID504770: 0.4; PV pol inh: 99

How did CCCn1c(CCCNC(=O)c2ccc(OC)c(OC)c2)nc2ccccc21 do in these assays?
Mtb MenB inh: -19; Mtb MbtI inh: -5; AID504770: 0.25; PV pol inh: 102

What do the screens show for `C[C@H]1c2cccc(O)c2C(O)=C2C(=O)[C@]3(O)C(O)=C(C(N)=O)C(=O)[C@@H](N(C)C)[C@@H]3[C@@H](O)[C@@H]21`?
Mtb MenB inh: 5; Mtb MbtI inh: -15; AID504770: -0.25; PV pol inh: 99

What do the screens show for `CCOC(=O)c1c(N2C(=O)CCC2=O)sc2c1CCCC2`?
AID504770: 0.9

Results for CCNc1nc(Cl)nc(NCC)n1 ?
Mtb MbtI inh: -3; AID504770: -0.1; PV pol inh: 101

What do the screens show for `Cc1nc(-c2ccc(C(=O)O)cc2)cs1`?
Mtb MenB inh: 28*; Mtb MbtI inh: 20; AID504770: 1.9; PV pol inh: 103

What do the screens show for `CCCCOC(=O)Sc1nc2ccccc2o1`?
Mtb MenB inh: -62; Mtb MbtI inh: 91*; AID504770: -0.75; PV pol inh: 97

How did Cc1ccc(C)c(C(=O)/C=C/C(=O)O)c1 do in these assays?
Mtb MenB inh: 67*; AID504770: -0.2; PV pol inh: 102

How did Nc1nc(NCc2ccccc2OC(F)(F)F)n[nH]1 do in these assays?
AID504770: -0.75

How did O=S(=O)(c1ccc(NN=C2CCCC2)nc1)N1CCCCC1 do in these assays?
Mtb MenB inh: -4; Mtb MbtI inh: 12; AID504770: 0.25; PV pol inh: 100

How did O=C(c1cc(N2CCOCC2)c2nc3ccccc3c(=O)n2c1)c1ccccc1O do in these assays?
Mtb MenB inh: -5; Mtb MbtI inh: -5; AID504770: 0; PV pol inh: 123

How did Cc1cc(NC(=O)CSc2ccccc2)no1 do in these assays?
Mtb MenB inh: 32*; Mtb MbtI inh: 4; AID504770: -0.45; PV pol inh: 98

How did c1ccc2c(c1)Nc1ccccc1S2 do in these assays?
Mtb MenB inh: -20; Mtb MbtI inh: 10; AID504770: -0.05; PV pol inh: 102

How did CCn1cc(C(=O)O)c(=O)c2cc(F)c(N3CCNCC3)cc21 do in these assays?
Mtb MenB inh: -9; Mtb MbtI inh: 163; AID504770: -4.7*; PV pol inh: 100

How did CN(C)C(=S)Nc1nc2ccccc2s1 do in these assays?
Mtb MenB inh: -59; Mtb MbtI inh: 71*; AID504770: 1.8; PV pol inh: 100

How did CN(C)S(=O)(=O)N=C1C=CC(=NS(=O)(=O)N(C)C)C=C1 do in these assays?
Mtb MenB inh: -3; Mtb MbtI inh: 10; AID504770: -0.15; PV pol inh: 88*

How did CCN1CCCC1CNCc1ccccn1 (stereo unspecified) do in these assays?
Mtb MenB inh: -79; Mtb MbtI inh: 2; AID504770: 1.8; PV pol inh: 102

Results for N#Cc1ccc(CONC(=O)c2cccs2)cc1 ?
Mtb MenB inh: -13; Mtb MbtI inh: 2; AID504770: -1.2; PV pol inh: 103

How did Cc1c(-c2ccccc2)nc2ccccc2c1C(=O)O do in these assays?
Mtb MenB inh: 34*; Mtb MbtI inh: -3; AID504770: 1.2; PV pol inh: 103

Results for N#Cc1c(NCSCc2ccccc2)sc2c1CCCCC2 ?
Mtb MenB inh: -12; AID504770: -0.15; PV pol inh: 69*

Results for CC(=O)Nc1ccc(NC(=O)C(C)OC(=O)C2CCN(C(=O)Nc3ccccc3)CC2)cc1 (stereo unspecified) ?
Mtb MenB inh: -17; Mtb MbtI inh: -9; AID504770: -0.1; PV pol inh: 103

How did O=C(CC12CC3CC(CC(C3)C1)C2)n1cccn1 do in these assays?
Mtb MenB inh: 6; Mtb MbtI inh: -6; AID504770: 0.3; PV pol inh: 101

How did Cc1ccccc1NCC1SC(=S)NC1=O (stereo unspecified) do in these assays?
Mtb MenB inh: -19; Mtb MbtI inh: 0; AID504770: -0.6; PV pol inh: 123

Results for CCCC(=O)Oc1c(Sc2ccccc2)c(C)nn1-c1ccccc1 ?
Mtb MbtI inh: 58*

What do the screens show for `CCOC(=O)c1c(NC(=O)CSc2nc(-c3ccc(OC)cc3)cc(C(F)(F)F)n2)sc(C)c1C`?
PV pol inh: 86*

Results for O=C(NCCOc1cccc2cccnc12)C1CC1 ?
Mtb MenB inh: 1; Mtb MbtI inh: -26; AID504770: -0.5; PV pol inh: 100

What do the screens show for `S=c1[nH]c2ccccc2n1Cc1ccccc1`?
Mtb MenB inh: -19; Mtb MbtI inh: 84*; AID504770: 0.15; PV pol inh: 96

Results for CCOC(=O)c1sc(NC(=O)c2cc(C(C)C)on2)c(C(=O)OCC)c1C ?
Mtb MenB inh: -11; Mtb MbtI inh: 6; AID504770: 0.25; PV pol inh: 101

What do the screens show for `CCC(=O)n1c(SC)nc2ccccc21`?
Mtb MenB inh: 1; AID504770: -0.85; PV pol inh: 99

Results for CCOCCCN=C1SCC(CC)N1C(=O)c1ccc(C#N)cc1 (stereo unspecified) ?
Mtb MenB inh: 4; Mtb MbtI inh: -8; AID504770: -0.25; PV pol inh: 89*

Results for NC(=S)c1ccccn1 ?
Mtb MenB inh: -30; Mtb MbtI inh: 10; AID504770: -1.1; PV pol inh: 20*

Results for CCc1ccc(-n2c(=S)sc3c(=O)n(-c4ccccc4)c(SCC#N)nc32)cc1 ?
Mtb MenB inh: -38; Mtb MbtI inh: 0; AID504770: 1.4; PV pol inh: 104

How did CCNc1ncnc2c1nnn2C do in these assays?
PV pol inh: 103

How did O=C(O)c1ccccc1-c1c2cc(Br)c(=O)cc-2oc2[c]([Hg])c(O)c(Br)cc12 do in these assays?
Mtb MenB inh: -2; Mtb MbtI inh: 104*; AID504770: 0.05; PV pol inh: 70

How did COc1ccc2c(c1)cc1n2CCN2CCN=C12 do in these assays?
Mtb MenB inh: -3; Mtb MbtI inh: -2; AID504770: -0.2; PV pol inh: 100

What do the screens show for `CCOC(=O)c1c(-c2cccs2)csc1NC(=O)COC(=O)c1cc2c(s1)CCC2`?
Mtb MenB inh: -10; Mtb MbtI inh: -41; AID504770: 1; PV pol inh: 102

How did COc1nc(C)cc(C)c1C(=O)O do in these assays?
AID504770: -0.15

Results for O=C(CCn1c(=O)oc2ccccc21)Sc1ccc(Cl)cc1Cl ?
Mtb MenB inh: 2; Mtb MbtI inh: 70*; AID504770: 1; PV pol inh: 87*

Results for O=C1c2ccccc2CC1Sc1nnc(-c2ccco2)c(-c2ccco2)n1 (stereo unspecified) ?
Mtb MenB inh: 5; Mtb MbtI inh: 97*; AID504770: 0.9; PV pol inh: 99
